What was measured:
[1] = molecular target: Tyrosine-protein kinase SYK (Homo sapiens) (UniProt P43405); conditions: at 1 µM
[2] = molecular target: T1, Tyrosine-protein kinase Tec (Homo sapiens) (UniProt P42680); conditions: at 0.1 µM
T1 sequence (whole entry): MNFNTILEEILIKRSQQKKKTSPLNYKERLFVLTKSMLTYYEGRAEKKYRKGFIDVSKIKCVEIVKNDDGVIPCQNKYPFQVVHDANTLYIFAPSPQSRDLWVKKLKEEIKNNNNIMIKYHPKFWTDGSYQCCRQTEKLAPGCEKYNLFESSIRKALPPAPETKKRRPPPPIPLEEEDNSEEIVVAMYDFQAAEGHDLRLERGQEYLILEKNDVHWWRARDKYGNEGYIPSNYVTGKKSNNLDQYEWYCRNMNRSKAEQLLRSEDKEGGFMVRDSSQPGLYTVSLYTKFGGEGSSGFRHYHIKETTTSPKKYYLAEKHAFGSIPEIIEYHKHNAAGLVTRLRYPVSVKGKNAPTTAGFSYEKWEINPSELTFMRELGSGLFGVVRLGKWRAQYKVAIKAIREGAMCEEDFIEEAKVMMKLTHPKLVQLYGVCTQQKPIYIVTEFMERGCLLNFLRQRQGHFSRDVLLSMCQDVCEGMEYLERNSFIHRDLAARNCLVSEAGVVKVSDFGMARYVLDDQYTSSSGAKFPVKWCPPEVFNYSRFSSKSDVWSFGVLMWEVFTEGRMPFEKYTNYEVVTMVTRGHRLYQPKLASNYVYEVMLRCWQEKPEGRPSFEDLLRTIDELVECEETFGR

[3] = molecular target: T1, Tyrosine-protein kinase Tec (Homo sapiens); conditions: at 1 µM
[4] = molecular target: Angiopoietin-1 receptor (Homo sapiens) (UniProt Q02763); conditions: at 0.1 µM
[5] = molecular target: Angiopoietin-1 receptor (Homo sapiens) (UniProt Q02763); conditions: at 1 µM
[6] = molecular target: T2, Non-receptor tyrosine-protein kinase TNK1 (Homo sapiens) (UniProt Q13470); conditions: at 0.1 µM
T2 sequence (whole entry): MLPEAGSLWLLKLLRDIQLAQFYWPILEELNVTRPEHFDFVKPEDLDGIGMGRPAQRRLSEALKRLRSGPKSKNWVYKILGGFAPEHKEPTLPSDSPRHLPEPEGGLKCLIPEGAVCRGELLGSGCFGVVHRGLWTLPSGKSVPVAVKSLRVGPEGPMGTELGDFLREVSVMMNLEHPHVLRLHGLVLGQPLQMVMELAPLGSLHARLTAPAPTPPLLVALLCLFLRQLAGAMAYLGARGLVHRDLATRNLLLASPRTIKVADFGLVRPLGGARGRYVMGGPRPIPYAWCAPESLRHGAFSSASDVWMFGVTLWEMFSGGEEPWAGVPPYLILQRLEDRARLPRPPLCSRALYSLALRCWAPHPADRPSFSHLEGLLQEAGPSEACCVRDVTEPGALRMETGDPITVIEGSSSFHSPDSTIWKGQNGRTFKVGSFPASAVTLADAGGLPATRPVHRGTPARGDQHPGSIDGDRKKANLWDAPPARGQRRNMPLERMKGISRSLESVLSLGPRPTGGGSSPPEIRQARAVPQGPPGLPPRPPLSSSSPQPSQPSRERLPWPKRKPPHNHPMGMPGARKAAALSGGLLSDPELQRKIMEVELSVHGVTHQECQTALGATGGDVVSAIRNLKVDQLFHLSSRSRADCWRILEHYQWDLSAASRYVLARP

[7] = molecular target: T2, Non-receptor tyrosine-protein kinase TNK1 (Homo sapiens); conditions: at 1 µM
[8] = molecular target: Activated CDC42 kinase 1 (Homo sapiens) (UniProt Q07912); conditions: at 0.1 µM
[9] = molecular target: Activated CDC42 kinase 1 (Homo sapiens) (UniProt Q07912); conditions: at 1 µM
[10] = molecular target: High affinity nerve growth factor receptor (Homo sapiens) (UniProt P04629); conditions: at 0.1 µM;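 note: each value is a mean of replicate percent inhibition readings against TRKA kinase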
Sequence of High affinity nerve growth factor receptor (Homo sapiens) (P04629 33-796 limits assumed): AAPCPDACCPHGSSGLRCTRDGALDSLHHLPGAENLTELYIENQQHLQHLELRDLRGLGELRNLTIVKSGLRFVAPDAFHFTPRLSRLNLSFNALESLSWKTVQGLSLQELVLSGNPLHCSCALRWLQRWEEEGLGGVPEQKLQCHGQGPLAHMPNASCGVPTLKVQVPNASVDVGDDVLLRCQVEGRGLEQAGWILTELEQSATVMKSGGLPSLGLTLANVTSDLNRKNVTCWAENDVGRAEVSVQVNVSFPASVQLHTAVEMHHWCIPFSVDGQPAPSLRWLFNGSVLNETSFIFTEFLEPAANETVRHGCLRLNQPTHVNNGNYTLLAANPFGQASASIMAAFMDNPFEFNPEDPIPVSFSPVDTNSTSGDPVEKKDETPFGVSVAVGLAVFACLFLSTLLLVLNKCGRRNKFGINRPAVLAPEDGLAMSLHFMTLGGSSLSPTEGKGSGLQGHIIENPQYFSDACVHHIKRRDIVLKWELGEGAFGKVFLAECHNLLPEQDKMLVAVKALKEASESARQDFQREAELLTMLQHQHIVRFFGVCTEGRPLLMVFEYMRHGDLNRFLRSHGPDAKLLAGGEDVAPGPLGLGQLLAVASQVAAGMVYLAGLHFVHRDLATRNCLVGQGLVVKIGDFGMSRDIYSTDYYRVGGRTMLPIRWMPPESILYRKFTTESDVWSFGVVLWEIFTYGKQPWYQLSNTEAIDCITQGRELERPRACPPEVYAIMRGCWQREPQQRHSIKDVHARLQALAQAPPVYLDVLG

Sequence of Activated CDC42 kinase 1 (Homo sapiens) (Q07912 whole entry, looked up): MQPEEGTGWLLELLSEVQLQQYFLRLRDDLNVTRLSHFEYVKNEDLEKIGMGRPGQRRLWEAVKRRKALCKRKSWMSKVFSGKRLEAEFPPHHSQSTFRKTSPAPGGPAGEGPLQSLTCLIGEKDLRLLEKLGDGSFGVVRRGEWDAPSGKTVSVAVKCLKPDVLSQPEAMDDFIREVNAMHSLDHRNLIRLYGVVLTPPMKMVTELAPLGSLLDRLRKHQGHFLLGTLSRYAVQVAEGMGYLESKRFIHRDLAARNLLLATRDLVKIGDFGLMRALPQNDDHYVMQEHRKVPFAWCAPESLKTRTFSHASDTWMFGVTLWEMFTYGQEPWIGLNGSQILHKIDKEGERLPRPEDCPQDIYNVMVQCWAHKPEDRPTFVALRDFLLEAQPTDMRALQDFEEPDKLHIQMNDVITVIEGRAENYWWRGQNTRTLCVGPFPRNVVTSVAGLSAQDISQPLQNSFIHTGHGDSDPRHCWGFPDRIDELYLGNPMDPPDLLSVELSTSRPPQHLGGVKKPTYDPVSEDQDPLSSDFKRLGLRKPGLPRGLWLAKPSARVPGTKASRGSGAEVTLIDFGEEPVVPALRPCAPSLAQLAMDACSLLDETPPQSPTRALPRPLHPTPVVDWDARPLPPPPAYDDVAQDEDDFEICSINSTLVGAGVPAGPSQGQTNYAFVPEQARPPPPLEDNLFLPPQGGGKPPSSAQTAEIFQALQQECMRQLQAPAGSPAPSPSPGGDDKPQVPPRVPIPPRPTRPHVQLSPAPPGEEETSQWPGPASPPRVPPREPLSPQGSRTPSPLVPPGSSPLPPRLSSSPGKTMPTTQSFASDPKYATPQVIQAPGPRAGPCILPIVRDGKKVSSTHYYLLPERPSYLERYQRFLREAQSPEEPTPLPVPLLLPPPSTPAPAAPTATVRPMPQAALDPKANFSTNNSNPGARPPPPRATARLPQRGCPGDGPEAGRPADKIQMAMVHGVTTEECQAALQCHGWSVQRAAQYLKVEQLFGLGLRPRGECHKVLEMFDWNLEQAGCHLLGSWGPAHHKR
Sequence of Angiopoietin-1 receptor (Homo sapiens) (Q02763 whole entry): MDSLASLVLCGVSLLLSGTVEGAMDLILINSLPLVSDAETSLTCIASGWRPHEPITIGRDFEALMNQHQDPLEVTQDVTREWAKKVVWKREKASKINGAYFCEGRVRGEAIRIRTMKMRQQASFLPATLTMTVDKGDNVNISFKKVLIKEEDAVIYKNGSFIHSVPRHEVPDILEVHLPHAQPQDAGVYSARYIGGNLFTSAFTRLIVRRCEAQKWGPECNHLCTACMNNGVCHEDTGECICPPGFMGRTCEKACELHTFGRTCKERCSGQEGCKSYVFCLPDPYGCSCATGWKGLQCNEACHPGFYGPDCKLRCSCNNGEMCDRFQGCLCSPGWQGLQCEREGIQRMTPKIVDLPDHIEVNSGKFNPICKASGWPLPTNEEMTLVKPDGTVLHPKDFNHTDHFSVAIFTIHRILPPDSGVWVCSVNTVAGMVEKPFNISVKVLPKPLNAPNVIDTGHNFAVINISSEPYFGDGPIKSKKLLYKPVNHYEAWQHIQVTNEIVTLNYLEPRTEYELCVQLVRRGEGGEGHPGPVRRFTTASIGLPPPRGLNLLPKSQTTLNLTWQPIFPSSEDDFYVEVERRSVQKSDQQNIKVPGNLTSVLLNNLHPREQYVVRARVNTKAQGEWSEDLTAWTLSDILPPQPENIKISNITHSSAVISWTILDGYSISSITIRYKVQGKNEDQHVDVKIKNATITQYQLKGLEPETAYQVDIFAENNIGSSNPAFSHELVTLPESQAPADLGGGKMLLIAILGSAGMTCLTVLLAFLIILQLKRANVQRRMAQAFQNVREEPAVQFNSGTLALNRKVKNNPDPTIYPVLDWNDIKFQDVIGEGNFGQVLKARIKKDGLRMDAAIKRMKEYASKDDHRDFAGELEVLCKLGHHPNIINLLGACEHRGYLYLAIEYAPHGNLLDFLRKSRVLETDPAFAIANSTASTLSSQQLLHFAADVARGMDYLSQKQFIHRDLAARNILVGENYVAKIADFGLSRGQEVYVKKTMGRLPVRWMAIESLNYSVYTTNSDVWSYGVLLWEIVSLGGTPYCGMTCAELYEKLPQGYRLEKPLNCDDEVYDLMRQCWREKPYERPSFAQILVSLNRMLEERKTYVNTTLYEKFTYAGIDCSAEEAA

Row | Compound | inhibition [1] | inhibition [2] | inhibition [3] | inhibition [4] | inhibition [5] | inhibition [6] | inhibition [7] | inhibition [8] | inhibition [9] | inhibition [10]
1 | Cc1ccc(O)cc1Nc1ccnc2cc(-c3ccccn3)ccc12 | 1.9% | 46% | 83.4% | 7.91% | 48.2% | 8.49% | 38.1% | 2.64% | 18% | 4%
2 | CC(=O)Nc1cccc(C#Cc2cncnc2Nc2ccc(OCc3cccc(F)c3)c(Cl)c2)c1 | 0.71% | 5.52% | 8.88% | 1.44% | 7.33% | 0.67% | 1.04% | 1.8% | 5.63% | 0.89%
3 | COc1cc(/C=N/Nc2ncnc3[nH]ncc23)ccc1O | 14.2% | 8.19% | 38.6% | 2.16% | 9.2% | 4.02% | 18.9% | 1.76% | 8.52% | 2.3%
4 | Nc1nc(-c2ccc(F)cc2)c(-c2ccc3ncccc3n2)s1 | 0.4% | 4.57% | 6.46% | 1.26% | 4.32% | 4.65% | 6.8% | 1.85% | 3.57% | 4.1%
5 | Cc1cccc(Nc2ncc(-c3ccccc3)o2)c1 | 2.98% | 6.33% | 4.84% | 5.06% | 4.9% | 1.78% | 4.17% | 1.1% | 3.4% | 0.19%
6 | CCn1c(-c2nonc2N)nc2c(C#CC(C)(C)O)nc(OC[C@H](N)c3ccccc3)cc21 | 4.13% | 6.27% | 3.05% | 5.91% | 6.74% | 1.23% | -4.26% | 0.7% | 3.88% | 0.42%
7 | NS(=O)(=O)c1ccc(N/N=C2\C(=O)Nc3ccc4ncccc4c32)cc1 | 22.4% | 8.53% | 38.3% | 5.02% | 11.5% | 14.6% | 56.8% | 1.85% | 8.38% | 6.88%
8 | CCn1c(-c2nonc2N)nc2c(C#CC(C)(C)O)ncc(OC3CCNCC3)c21 | 1.12% | 5.92% | 3.33% | 4.81% | 7.95% | 1.33% | 0.26% | 0.61% | 1.17% | 2.16%
9 | COc1ccc(CNC(=O)c2ccc(-c3cc(-c4nnc(C)o4)ccc3C)cc2)cc1 | 0.6% | 2.72% | 3.52% | 3.37% | 8.26% | 6.31% | 16% | 3.84% | 6% | -2.81%
10 | CN(C)CCOc1ccc(-c2nc(-c3ccncc3)c(-c3ccc4c(c3)CC/C4=N\O)[nH]2)cc1 | -0.9% | 4.78% | 5.79% | 2.29% | 11.9% | 2.5% | 10.2% | 1.21% | 2.51% | 2.02%
11 | COc1ccc(-c2oc3ncnc(N)c3c2-c2ccc(NC(=O)Nc3cc(C(F)(F)F)ccc3F)cc2)cc1 | -8.92% | 5.43% | 14% | 79.3% | 86.1% | 21% | 85.3% | 4.09% | 9.81% | 71.1%
12 | CC1=C(C(=O)Nc2cc(Cl)c3[nH]ncc3c2)C(c2ccc(C(F)(F)F)cc2)CC(=O)N1 (stereo not given) | 1.05% | 3.36% | 6.05% | 4.83% | 5.04% | 4.45% | 3.87% | 0.65% | 2.37% | 3.77%
13 | CS(=O)(=O)CCNCc1ccc(-c2ccc3ncnc(Nc4ccc(OCc5ccccc5)c(C(F)(F)F)c4)c3c2)o1 | -5.62% | 0.36% | 3.4% | 0.1% | 4.31% | 1.84% | 9.92% | 0.97% | 1.65% | 2%
14 | COC(=O)c1sc(-n2cnc3cc(OC)c(OC)cc32)cc1OCc1ccccc1C(F)(F)F | 1.09% | 3.18% | 6.98% | 4.13% | 14.3% | 8.49% | 4.49% | 0.92% | 5.56% | 3.76%
15 | CC(=O)NCc1cccc(C#Cc2cncnc2Nc2ccc(OCc3cccc(F)c3)c(Cl)c2)c1 | 2.55% | 0.58% | 0.89% | 0.95% | 4.38% | -1.56% | -1.3% | -0.45% | -0.03% | 1.25%
16 | COc1ccc(-c2cc(-c3c[nH]nc3-c3ccccn3)ccn2)cc1 | -0.69% | 4.44% | 5.59% | 2.18% | 2.66% | 4.34% | 11.9% | 1.58% | 3.35% | 1.86%
